Laboratory results as given in paper PMC8384837, “Expanding the binding specificity for RNA recognition by a PUF domain”.

biological target: PUM1 PUF domain R4-WSW (Homo sapiens, UniProt Q14671 828-1176, N971W;H972S;Q975W); experiment: yeast three-hybrid, YBZ-1, SC-Leu-His + 0.5 mM 3-AT, 4 days; settings: tags: N-Gal4 AD-HA kept; label: inside an RPR1-promoter hybrid RNA with tandem MS2 sites; ssRNA
Method in brief: (§1)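 The interaction score is the logarithmic change in variant frequency from input to selection. It uses log2, with a pseudocount of 1 for absent variants, and frequencies came from PCR-amplified, Illumina-sequenced repeat regions. The libraries were Pumilio-1 PUF domains randomized at the three base-contacting residues per repeat, co-expressed with matching RNA elements in strain YBZ-1 (LexA–MS2 coat fusion, HIS3 reporter). Plating lasted four days on SC-Leu (input) or SC-Leu-His + 0.5 mM 3-AT (selection).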

Row | Sequence | binding signal
1 | GGCUAGAACUAGUGGAUCCCCCGGCGCCCGGCGGCUCGAGCCCGGGUAAGUGUAUAUAGUCUGCAUGCCGCCGGGCGCCAUGCCUGCAGGUCGACUCUAGAAAACAUG | 3.38 log2 enrichment (interaction score)
2 | GGCUAGAACUAGUGGAUCCCCCGGCGCCCGGCGGCUCGAGCCCGGGUAAGUGUACAUAGUCUGCAUGCCGCCGGGCGCCAUGCCUGCAGGUCGACUCUAGAAAACAUG | 2.13 log2 enrichment (interaction score)
3 | GGCUAGAACUAGUGGAUCCCCCGGCGCCCGGCGGCUCGAGCCCGGGUAAGUGUAAAUAGUCUGCAUGCCGCCGGGCGCCAUGCCUGCAGGUCGACUCUAGAAAACAUG | 4.02 log2 enrichment (interaction score)

biological target: PUM1 PUF domain R3-SRA (Homo sapiens, UniProt Q14671 828-1176, C935S;Q939A); experiment: as above; settings: tags: N-Gal4 AD-HA kept; label: inside an RPR1-promoter hybrid RNA with tandem MS2 sites; ssRNA
Method in brief: as §1

Row | Sequence | binding signal
4 | GGCUAGAACUAGUGGAUCCCCCGGCGCCCGGCGGCUCGAGCCCGGGUAAGUGUAAUUAGUCUGCAUGCCGCCGGGCGCCAUGCCUGCAGGUCGACUCUAGAAAACAUG | 0.68 log2 enrichment (interaction score)
5 | GGCUAGAACUAGUGGAUCCCCCGGCGCCCGGCGGCUCGAGCCCGGGUAAGUGUAAGUAGUCUGCAUGCCGCCGGGCGCCAUGCCUGCAGGUCGACUCUAGAAAACAUG | 3.65 log2 enrichment (interaction score)
6 | GGCUAGAACUAGUGGAUCCCCCGGCGCCCGGCGGCUCGAGCCCGGGUAAGUGUAAAUAGUCUGCAUGCCGCCGGGCGCCAUGCCUGCAGGUCGACUCUAGAAAACAUG | 3.83 log2 enrichment (interaction score)
